# Publication PMC5540273 (PLoS ONE, 2017)
# Columns and labels:
# Conditions in all cases: concentration: 1 μM, replicates: in singlicate; n = 1
# VPS34 = tested on: T1, VPS34
# T1 construct: gene PIK3C3
# VRK2 = tested on: VRK2
# WEE1 = tested on: WEE1
# WEE2 = tested on: WEE2
# WNK1 = tested on: WNK1
# WNK2 = tested on: WNK2
# WNK3 = tested on: WNK3
# WNK4 = tested on: WNK4
# YANK1 = tested on: T2, YANK1
# T2 construct: gene STK32A
# YANK2 = tested on: T3, YANK2
# T3 construct: gene STK32B
# YANK3 = tested on: T4, YANK3
# T4 construct: gene STK32C
# YES = tested on: T5, YES
# T5 construct: gene YES1
# YSK1 = tested on: T6, YSK1
# T6 construct: gene STK25
# YSK4 = tested on: T7, YSK4
# T7 construct: gene MAP3K19
# ZAK = tested on: ZAK
# ZAP70 = tested on: ZAP70
# p38-alpha = tested on: T8, p38-alpha
# T8 construct: gene MAPK14
# p38-beta = tested on: T9, p38-beta
# T9 construct: gene MAPK11
# p38-delta = tested on: p38-delta
# p38-gamma = tested on: T10, p38-gamma
# T10 construct: gene MAPK12
# 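Further: KINOMEscan kinase panel screen.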
Compound,%Inh (VPS34) [%],%Inh (VRK2) [%],%Inh (WEE1) [%],%Inh (WEE2) [%],%Inh (WNK1) [%],%Inh (WNK2) [%],%Inh (WNK3) [%],%Inh (WNK4) [%],%Inh (YANK1) [%],%Inh (YANK2) [%],%Inh (YANK3) [%],%Inh (YES) [%],%Inh (YSK1) [%],%Inh (YSK4) [%],%Inh (ZAK) [%],%Inh (ZAP70) [%],%Inh (p38-alpha) [%],%Inh (p38-beta) [%],%Inh (p38-delta) [%],%Inh (p38-gamma) [%]
CNc1ncnc2[nH]ncc12 [SKF-18355],30,10,5,0,0,0,12,0,0,9,0,0,0,46,0,24,6,8,0,0
CCc1nc(-c2cccc(C)c2)c(-c2ccnc(NCc3ccccc3)c2)s1,3,0,0,25,0,12,0,0,0,2,19,0,6,0,11,0,99.8,69,0,0
Cc1cn2c(=O)cc(N3CCOCC3)nc2n1Cc1cccc(Cl)c1Cl [GSK2334006],96.7,0,20,16,0,19,27,0,23,0,34,21,0,75,6,6,46,16,22,0
O=C(Nc1n[nH]c2cc(-c3cccc(F)c3)ccc12)C1CC1 [SB-735464],0,23,0,4,28,0,36,22,0,0,0,1,0,82,8,0,1,7,0,15
CN1c2ccc(NCc3ccc(F)cc3)cc2-c2c(cnn2C)S1(=O)=O,0,0,0,0,42,5,8,0,0,3,0,0,0,8,0,0,0,0,13,0
CN(C(=O)c1ccc(-c2cc(-c3c[nH]nc3-c3ccccn3)ccn2)cc1)C1CCOCC1 [GW810083],24,100,0,22,0,0,0,0,0,0,0,0,0,0,18,13,10,3,5,0
O=c1cc(N2CCOCC2)nc2n(Cc3cccc(C(F)(F)F)c3)ccn12 [GSK2297543],93.9,0,6,10,2,0,19,22,0,0,0,9,0,0,8,0,0,0,21,11
Cc1nnc(-c2ccc3occ(-c4ccc(C(C)O)cc4)c3c2)o1 (stereo not drawn),18,0,8,7,0,0,0,0,5,2,0,3,0,19,46,1,10,13,0,1
Fc1ccc(-c2ncn(CCCN3CCOCC3)c2-c2ccccn2)cc1 [SB-211742],20,0,21,11,0,0,5,0,0,0,0,0,0,0,0,3,2,0,2,23
CCCCCc1nc2c(N)ncnc2n1CCCCC [SKF-97255],0,0,0,3,7,0,0,0,0,12,0,0,12,14,13,13,0,19,0,50
Cc1ccc(C(=O)NCC(N)=O)cc1-n1c(C)cc(OCc2ccc(F)cc2F)c(Br)c1=O,0,0,3,17,0,5,0,0,0,10,6,16,0,0,24,0,100,100,18,8
CC(C)(C)n1cnc2c(N)ncnc21 [SKF-97359],15,100,0,12,0,25,40,0,0,0,0,27,0,0,0,21,0,0,0,2
Cc1nnc(-c2ccc(C)c(-c3ccc(C(=O)Nc4ccc(NS(C)(=O)=O)cc4)cc3)c2)o1 [GW702865],0,0,17,0,0,1,35,26,6,0,17,11,0,0,0,15,99.7,70,17,0
c1ccc(-c2cc(-c3c[nH]nc3-c3ccccn3)ccn2)cc1 [GW576604],18,2,2,0,0,18,0,11,12,0,0,0,0,13,16,0,47,0,40,0
CC(=O)Nc1ccc(COc2ccc(Nc3ccnc4cc(-c5ccccn5)ccc34)cc2)cc1.Cl [GW440148],0,0,18,0,10,9,21,83,6,2,0,23,18,18,73,0,28,0,40,0
NCC(NC(=O)c1cc(-c2cn[nH]c2)c(-c2ccnc3[nH]ccc23)s1)c1ccccc1.O=C(O)C(F)(F)F.O=C(O)C(F)(F)F (stereo not drawn) [GSK1325775],59,0,0,0,6,9,21,24,15,0,8,0,24,99.8,4,0,10,0,10,27
Cl.Oc1cccc(Nc2ccnc3cc(-c4ccncc4)ccc23)c1 [GW494601],34,6,10,7,0,13,41,46,33,12,0,94.6,7,91.7,84,2,50,0,25,0
Fc1ccc(-c2nn3c(OCC(F)(F)F)cccc3c2-c2ccncc2)cc1 [GW514784],2,33,10,0,14,0,27,38,30,24,0,11,17,0,17,0,99.9,40,22,1
O=c1cc(N2CCOCC2)nc2n(Cc3cccc(F)c3)ccn12 [GSK2297430],93.9,0,0,9,0,12,8,3,7,14,22,16,0,33,0,0,43,0,22,0
O=C(NOCC1CC1)c1ccc(F)c(F)c1Nc1ccc(I)cc1Cl,0,0,0,0,0,0,0,0,6,0,0,0,0,0,0,0,0,19,0,0
COc1ccc(CNC(=O)NC2CCN(c3ccnc(Nc4ccc(OC)cc4)n3)C2)cc1 (stereo not drawn) [GSK1379727],0,32,9,7,4,0,44,63,0,0,8,3,0,36,0,0,11,0,8,45
